From PubChem BioAssay AID1159580 (chemical genetic matrix, 2015)
The campaign covered roughly 5,500 compounds. About 2,000 (36%) were called active. Not shown: some 18% with an inconclusive outcome. Rule as the data show it: active = normalized growth mostly below about 0.91 (no sharp cut-off); inconclusive = no clear call, values can overlap the other calls; inactive = mostly above about 0.92. The list shows a part of the results.

Assay: chemical genetic growth profiling, strain panel (AID 1159580);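 also: tested at 20 µM; growth read once vehicle control cultures reached saturation at 30 °C; 1 = growth at the plate median or of vehicle wells; lower values mean less growth of the strain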
Settings: growth OD

Measured: normalized growth

COC1C(O)C(O)C(O)[C@@H](O)C1O (some centres undefined)
inactive: S. cerevisiae deletion strains, locus YJR066W, strain TOR1, stronger effect = lower value 0.926 | S. cerevisiae deletion strains, locus YJR075W, strain HOC1, stronger effect = lower value 1.01 | S. cerevisiae deletion strains, locus YKL009W, strain mrt4, stronger effect = lower value 1.1 | S. cerevisiae deletion strains, locus YKL068W, stronger effect = lower value 1.01 | S. cerevisiae deletion strains, locus YKL085W, strain MDH1 (second series), stronger effect = lower value 1.02 | S. cerevisiae deletion strains, locus YKL085W, strain MDH1, stronger effect = lower value 1.02 | S. cerevisiae deletion strains, locus YKL160W, strain elf1, stronger effect = lower value 0.968 | S. cerevisiae deletion strains, locus YKL190W, strain CNB1, stronger effect = lower value 1.01 | S. cerevisiae deletion strains, locus YKR001C, strain vps1, stronger effect = lower value 1.05 | S. cerevisiae deletion strains, locus YKR026C, strain gcn3, stronger effect = lower value 0.978 | S. cerevisiae deletion strains, locus YKR091W, strain srl3, stronger effect = lower value 0.972 | S. cerevisiae deletion strains, locus YLL001W, strain dnm1, stronger effect = lower value 0.944 | S. cerevisiae deletion strains, locus YLL026W, stronger effect = lower value 0.992 | S. cerevisiae deletion strains, locus YLL041C, strain sdh2, stronger effect = lower value 0.978 | S. cerevisiae deletion strains, locus YLR027C, strain aat2, stronger effect = lower value 0.969 | S. cerevisiae deletion strains, locus YLR039C, strain RIC1, stronger effect = lower value 1.07 | S. cerevisiae deletion strains, locus YLR058C, strain SHM2, stronger effect = lower value 1.01 | S. cerevisiae deletion strains, locus YLR102C, strain apc9, stronger effect = lower value 1.02 | S. cerevisiae deletion strains, locus YLR113W, strain HOG1, stronger effect = lower value 0.97 | S. cerevisiae deletion strains, locus YLR221C, strain rsa3, stronger effect = lower value 0.965 | S. cerevisiae deletion strains, locus YLR258W, strain gsy2, stronger effect = lower value 0.979 | S. cerevisiae deletion strains, locus YLR262C, strain YPT6 (second series), stronger effect = lower value 0.971 | S. cerevisiae deletion strains, locus YLR262C, strain YPT6, stronger effect = lower value 1.03 | S. cerevisiae deletion strains, locus YLR268W, strain sec22, stronger effect = lower value 1.05 | S. cerevisiae deletion strains, locus YLR320W, strain mms22, stronger effect = lower value 0.963 | S. cerevisiae deletion strains, locus YLR330W, strain CHS5, stronger effect = lower value 1.01 | S. cerevisiae deletion strains, locus YLR342W, strain FKS1 (second series), stronger effect = lower value 1.08 | S. cerevisiae deletion strains, locus YLR342W, strain FKS1, stronger effect = lower value 0.973 | S. cerevisiae deletion strains, locus YLR357W, strain rsc2, stronger effect = lower value 0.959 | S. cerevisiae deletion strains, locus YLR370C, strain arc18, stronger effect = lower value 0.971 | S. cerevisiae deletion strains, locus YLR371W, strain rom2, stronger effect = lower value 1.02 | S. cerevisiae deletion strains, locus YLR384C, strain iki3, stronger effect = lower value 0.96 | S. cerevisiae deletion strains, locus YLR418C, strain cdc73, stronger effect = lower value 1.06 | S. cerevisiae deletion strains, locus YML016C, strain PPZ1, stronger effect = lower value 1.01 | S. cerevisiae deletion strains, locus YML032C, strain rad52, stronger effect = lower value 1.04 | S. cerevisiae deletion strains, locus YML120C, strain ndi1, stronger effect = lower value 0.97 | S. cerevisiae deletion strains, locus YML124C, strain tub3, stronger effect = lower value 1.02 | S. cerevisiae deletion strains, locus YMR058W, strain fet3, stronger effect = lower value 0.973 | S. cerevisiae deletion strains, locus YMR078C, strain ctf18, stronger effect = lower value 1.01 | S. cerevisiae deletion strains, locus YMR125W, strain sto1, stronger effect = lower value 0.958 | S. cerevisiae deletion strains, locus YMR129W, stronger effect = lower value 0.976 | S. cerevisiae deletion strains, locus YMR205C, strain PFK2, stronger effect = lower value 0.966 | S. cerevisiae deletion strains, locus YMR223W, strain ubp8, stronger effect = lower value 1 | S. cerevisiae deletion strains, locus YMR231W, strain pep5, stronger effect = lower value 0.971 | S. cerevisiae deletion strains, locus YMR263W, strain SAP30, stronger effect = lower value 0.997 | S. cerevisiae deletion strains, locus YMR307W, strain GAS1, stronger effect = lower value 1.05 | S. cerevisiae deletion strains, locus YNL067W, strain RPL9B, stronger effect = lower value 0.998 | S. cerevisiae deletion strains, locus YNL071W, strain lat1, stronger effect = lower value 0.973 | S. cerevisiae deletion strains, locus YNL128W, strain TEP1, stronger effect = lower value 1.03 | S. cerevisiae deletion strains, locus YNL183C, strain NPR1, stronger effect = lower value 0.962 | S. cerevisiae deletion strains, locus YNL209W, strain ssb2, stronger effect = lower value 0.987 | S. cerevisiae deletion strains, locus YNL233W, strain BNI4, stronger effect = lower value 1.01 | S. cerevisiae deletion strains, locus YNL248C, strain rpa49, stronger effect = lower value 0.976 | S. cerevisiae deletion strains, locus YNL250W, strain rad50, stronger effect = lower value 1.02 | S. cerevisiae deletion strains, locus YNL271C, strain bni1, stronger effect = lower value 1.01 | S. cerevisiae deletion strains, locus YNL298W, strain CLA4, stronger effect = lower value 1.03 | S. cerevisiae deletion strains, locus YNL307C, strain MCK1, stronger effect = lower value 1.02 | S. cerevisiae deletion strains, locus YNL322C, strain KRE1 (second series), stronger effect = lower value 0.97 | S. cerevisiae deletion strains, locus YNR049C, strain mso1, stronger effect = lower value 0.979 | S. cerevisiae deletion strains, locus YNR052C, strain pop2, stronger effect = lower value 1.01 | S. cerevisiae deletion strains, locus YOL012C, strain htz1 1.17 | S. cerevisiae deletion strains, locus YOL147C, strain pex11, stronger effect = lower value 1.01 | S. cerevisiae deletion strains, locus YOR001W, strain rrp6, stronger effect = lower value 0.995 | S. cerevisiae deletion strains, locus YOR061W, strain CKA2, stronger effect = lower value 1.02 | S. cerevisiae deletion strains, locus YOR069W, strain VPS5, stronger effect = lower value 1.01 | S. cerevisiae deletion strains, locus YOR070C, strain gyp1, stronger effect = lower value 1 | S. cerevisiae deletion strains, locus YOR080W, strain dia2, stronger effect = lower value 0.979 | S. cerevisiae deletion strains, locus YOR083W, strain WHI5, stronger effect = lower value 0.964 | S. cerevisiae deletion strains, locus YOR106W, strain vam3, stronger effect = lower value 0.96 | S. cerevisiae deletion strains, locus YOR136W, strain idh2, stronger effect = lower value 1.03 | S. cerevisiae deletion strains, locus YOR144C, strain elg1, stronger effect = lower value 1.01 | S. cerevisiae deletion strains, locus YOR184W, strain ser1, stronger effect = lower value 1.03 | S. cerevisiae deletion strains, locus YOR231W, strain MKK1, stronger effect = lower value 0.977 | S. cerevisiae deletion strains, locus YOR265W, strain rbl2, stronger effect = lower value 0.989 | S. cerevisiae deletion strains, locus YOR270C, strain vph1, stronger effect = lower value 0.985 | S. cerevisiae deletion strains, locus YOR290C, strain snf2, stronger effect = lower value 0.913 | S. cerevisiae deletion strains, locus YOR316C, strain cot1, stronger effect = lower value 1.02 | S. cerevisiae deletion strains, locus YPL051W, strain arl3, stronger effect = lower value 0.97 | S. cerevisiae deletion strains, locus YPL055C, strain LGE1, stronger effect = lower value 1.02 | S. cerevisiae deletion strains, locus YPL078C, strain atp4, stronger effect = lower value 0.965 | S. cerevisiae deletion strains, locus YPL106C, strain sse1, stronger effect = lower value 0.949 | S. cerevisiae deletion strains, locus YPL240C, strain hsp82, stronger effect = lower value 0.986 | S. cerevisiae deletion strains, locus YPL256C, strain CLN2, stronger effect = lower value 0.93 | S. cerevisiae deletion strains, locus YPR119W, strain clb2, stronger effect = lower value 1.02 | S. cerevisiae deletion strains, locus YPR141C, strain kar3, stronger effect = lower value 1.03 | S. cerevisiae deletion strains, locus YPR163C, strain tif3, stronger effect = lower value 1.02 | S. cerevisiae deletion strains, locus YPR167C, strain met16, stronger effect = lower value 1.05 | S. cerevisiae deletion strains, strain wtn01, stronger effect = lower value 1.06 | S. cerevisiae strains, strain wild type, stronger effect = lower value 1.01
